Reference: PubChem BioAssay (EPA / NIEHS)
Calls of active or inactive are those of the source. The calls were made as follows: active = hit-call score of the fitted dose curve at least 0.9, where 1 is the maximum; inactive = score below 0.9.

Assay: APR_HepG2_NuclearSize_1hr: Apredica 1-hour HepG2 Assay for Nuclear Size (AID 2282670)
Conditions: high-content imaging, actives raise or lower the signal
Description: APR_HepG2_1hr is a cell-based, multiplexed-readout assay that uses HepG2, a human liver cell line, with measurements taken at 1 hour after chemical dosing in a 384-well plate.APR_HepG2_NuclearSize_1hr is one of 10 assay component(s) measured or calculated from the APR_HepG2_1hr assay. It is designed to make measurements of cell phenotype, a form of morphology reporter, as detected with fluorescence intensity signals by HCS Fluorescent Imaging technology.Data from the assay component APR_HepG2_NuclearSize_1hr was analyzed into 1 assay endpoint. This assay endpoint, APR_HepG2_NuclearSize_1hr, was analyzed with bidirectional fitting relative to DMSO as the negative control and baseline of activity. Using a type of morphology reporter, measures of all nuclear dna for gain or loss-of-signal activity can be used to understand the signaling at the nuclear-level. Furthermore, this assay endpoint can be referred to as a primary readout, because this assay has produced multiple assay endpoints where this one serves a signaling function. To generalize the intended target to other relatable targets, this assay endpoint is annotated to the cell morphology intended target family, where the subfamily is organelle conformation.
Cells were treated with dimethyl sulfoxide (DMSO) as a solvent control at a final concentration of 0.5% v/v or with compounds in DMSO with a resulting final DMSO concentration of 0.5% v/v. Compound treatment was done at concentrations of 0.39, 0.78, 1.56, 3.12, 6.24, 12.5, 25, 50, 100, and 200 uM in duplicate on each plate. Cells were treated with compounds for 1, 24, or 72 hr. Carbonyl […] m-chloro-phenylhydrazone (CCCP) and taxol were used as positive controls for mitochondrial function and cytoskeletal stability, respectively; DMSO served as the negative control for this experiment. Cells were fixed by the direct addition of 50 uL formaldehyde in Hank's Balanced Salt Solution (HBSS) to a final concentration of 3.7%. After incubation in the fixation medium for 30 min at room temperature (293-298 K), cells were rinsed twice with HBSS and treated with cell permeabilization buffer (16 uL of 0.5% Triton X-100) for 10 min at room temperature (293-298 K) before labeling. For mitochondrial membrane potential and mitochondrial measurements, pre-fixed cells were incubated with 50 uL of MitoTracker Red CMXRos (Invitrogen) at a concentration of 250 nM for 30 min before fixation. In the remaining cases, post-fixed cells were labeled by incubation with a multiplexed mixture of primary antibodies in HBSS for 60 min at room temperature (293-298 K) to detect immunoreactivity of c-Jun (1:500), phospho-histone H3 (1:100), phospho-histone H2A.x (1:200), p53 (1:400), alpha-tubulin (1:200) and Hoechst 33342 (2 ug/mL). Cells were labeled for multiplexed imaging on two separate plates: a) Hoechst 33342, MitoTracker Red, phospho-histone H3, and alpha-tubulin, and b) Hoechst 33342, phospho-histone H2A.x, and c-Jun. A final rinse with HBSS (50 uL) was performed before analysis. The primary and secondary antibodies for the proteins were phospho-histone H3 (rabbit anti-phospho-histone H3 and FITC-donkey anti-rabbit IgG), phospho-histone H2A.x (mouse anti-phospho-histone H2A.x and FITC-donkey anti-mouse IgG), c-Jun (rabbit anti-phospho-c-Jun and Cy3-donkey anti-rabbit IgG), p53 (sheep anti-p53 and Cy5-donkey anti-sheep IgG), alpha-tubulin (mouse anti-alpha-tubulin and Cy5-donkey anti-mouse IgG). These antibodies are available as the CellCiphr HepG2 assay kit (Millipore).Digital images of each well were captured using a Cellomics ArrayScan VTI (Thermo Scientific Cellomics) (0.8 NA objective, 0.63x optical coupler, and XF-93 filter set) at 20x magnification. The images were acquired using the autofocus feature of the ArrayScan instrument, which entails the following steps. First, the camera focuses on channel 1 (Hoechst 33342), where nuclei are identified. Second, a Z offset of 1 um is used for capturing mitochondria (MitoTracker Red). […]
For `CSc1nc(NC(C)C)nc(NC(C)C)n1`, the outcome was “inactive”. For `CC[C@H](C)[C@H]1O[C@]2(C=C[C@@H]1C)C[C@@H]1C[C@@H](C/C=C(\C)[C@@H](O[C@H]3C[C@H](OC)[C@@H](O[C@H]4C[C@H](OC)[C@@H](NC)[C@H](C)O4)[C@H](C)O3)[C@@H](C)/C=C/C=C3\CO[C@@H]4[C@H](O)C(C)=C[C@@H](C(=O)O1)[C@]34O)O2`, the outcome was “inactive”. In the case of `C#CC(C)(C)NC(=O)c1cc(Cl)cc(Cl)c1`, the outcome is reported as “inactive”. For `CCc1cccc(CC)c1N(COC)C(=O)CCl`, the outcome was “inactive”. For `CCCCN(CC)c1c([N+](=O)[O-])cc(C(F)(F)F)cc1[N+](=O)[O-]`, the outcome was “inactive”. With `COP(=O)(NC(C)=O)SC` (stereo not given) the outcome was “inactive”. For `O=c1ccc(=O)[nH][nH]1`, the outcome was “inactive”. With `Cc1nn(-c2cc(NS(C)(=O)=O)c(Cl)cc2Cl)c(=O)n1C(F)F` the outcome was “inactive”. For `O=[N+]([O-])c1cc(C(F)(F)F)c(Cl)c([N+](=O)[O-])c1Nc1ncc(C(F)(F)F)cc1Cl`, the outcome was “inactive”. With `CON=C(C(=O)OC)c1ccccc1CON=C(C)c1cccc(C(F)(F)F)c1` the outcome was “inactive”. With `CCC(=O)Nc1ccc(Cl)c(Cl)c1` the outcome was “inactive”. With `CCOP(=O)(NC(C)C)Oc1ccc(SC)c(C)c1` (stereo not given) the outcome was “inactive”. With `CC(=NC#N)N(C)Cc1ccc(Cl)nc1` the outcome was “inactive”. With `FC(F)C(F)(F)OCC(Cn1cncn1)c1ccc(Cl)cc1Cl` (stereo not given) the outcome was “inactive”. In the case of `COc1ccc(C(=CC(=O)N2CCOCC2)c2ccc(Cl)cc2)cc1OC`, the outcome is reported as “inactive”. With `CSc1nnc(C(C)(C)C)c(=O)n1N` the outcome was “inactive”. In the case of `N#CSCSC#N`, the outcome is reported as “inactive”. In the case of `CN(C)C(=O)Nc1cccc(C(F)(F)F)c1`, the outcome is reported as “inactive”. In the case of `CC1=NNC(=O)N(/N=C/c2cccnc2)C1`, the outcome is reported as “inactive”. In the case of `CNC(=O)ON=C(C)SC`, the outcome is reported as “inactive”. For `COP(=O)(OC)SCn1c(=O)oc2cc(Cl)cnc21`, the outcome was “inactive”. With `CCOC(=O)CC(SP(=O)(OC)OC)C(=O)OCC` (stereo not given) the outcome was “inactive”. In the case of `CC(C)N(C(=O)SCC(Cl)=C(Cl)Cl)C(C)C`, the outcome is reported as “inactive”. With `CC(C1CC1)C(O)(Cn1cncn1)c1ccc(Cl)cc1` (stereo not given) the outcome was “inactive”. With `CNC(=O)ON=C(SC)C(=O)N(C)C` the outcome was “inactive”. In the case of `CCCCOC(=O)c1ccccc1C(=O)O`, the outcome is reported as “inactive”. For `S=C1NCCN1`, the outcome was “inactive”. With `CCOP(=S)(OCC)Oc1ccc([N+](=O)[O-])cc1` the outcome was “inactive”. With `Nc1nc(N)nc(NC2CC2)n1` the outcome was “inactive”. For `O=C(O)c1cc(Oc2ccc(C(F)(F)F)cc2Cl)ccc1[N+](=O)[O-]`, the outcome was “inactive”. In the case of `C[N+]1(C)CCCCC1`, the outcome is reported as “inactive”. For `CCOP(=S)(OCC)Oc1cc(C)nc(C(C)C)n1`, the outcome was “inactive”. In the case of `CCOP(=O)(SC(C)CC)N1CCSC1=O` (stereo not given), the outcome is reported as “inactive”. With `CC(Oc1cccc(Cl)c1)C(=O)O` (stereo not given) the outcome was “inactive”. With `CCCCSP(=O)(SCCCC)SCCCC` the outcome was “inactive”. In the case of `Nc1c(Cl)cc([N+](=O)[O-])cc1Cl`, the outcome is reported as “inactive”. With `CCCSP(=O)(OCC)SCCC` the outcome was “inactive”. With `CSC1=N[C@@](C)(c2ccccc2)C(=O)N1Nc1ccccc1` the outcome was “inactive”. With `CN1COCN(Cc2cnc(Cl)s2)C1=N[N+](=O)[O-]` the outcome was “inactive”. For `CCCOc1nn(C(=O)NS(=O)(=O)c2ccccc2C(=O)OC)c(=O)n1C`, the outcome was “inactive”.
